Measured values from article PMC7862700, “An all-to-all approach to the identification of sequence-specific readers for epigenetic DNA modifications on cytosine”.

Experiments:
Test in all cases: DAPPL (digital affinity profiling via proximity ligation, sequencing); 10 mM Tris-HCl pH 7.5, 50 mM NaCl, 1 mM DTT, 4% glycerol, room temperature, 30 min; GST-TFs on glutathione beads, 16-mer random dsDNA library, 0.1% formaldehyde crosslink after washing; high values mean tight binding
Details in all cases: protein: recombinant; tags: N-terminal GST; dsDNA, one strand shown
FLI1 = target: T1, FLI1 (Homo sapiens, UniProt Q01543 1-452)
T1 sequence: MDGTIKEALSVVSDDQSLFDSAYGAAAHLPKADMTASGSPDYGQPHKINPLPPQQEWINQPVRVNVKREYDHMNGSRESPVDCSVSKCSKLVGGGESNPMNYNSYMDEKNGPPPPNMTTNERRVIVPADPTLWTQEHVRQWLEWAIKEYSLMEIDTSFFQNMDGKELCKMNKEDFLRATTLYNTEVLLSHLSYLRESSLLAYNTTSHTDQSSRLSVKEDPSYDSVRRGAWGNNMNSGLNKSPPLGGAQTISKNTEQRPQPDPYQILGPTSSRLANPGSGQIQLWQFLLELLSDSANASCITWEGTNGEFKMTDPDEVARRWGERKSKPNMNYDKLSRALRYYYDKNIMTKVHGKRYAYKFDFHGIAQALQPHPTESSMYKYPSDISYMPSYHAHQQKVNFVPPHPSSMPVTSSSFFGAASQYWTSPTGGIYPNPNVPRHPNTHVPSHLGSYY
How it was run: (§1)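 Sequencing on an Illumina NextSeq500 followed washing, crosslinking with 0.1% formaldehyde, proximity ligation (BsaI/T4 ligase, 1 h, 37 °C) and PCR amplification of pools that had been incubated for 30 min at room temperature with 200 nmole of a random double-stranded 16-mer DNA library in Tris/NaCl/DTT/glycerol buffer. Each pool held DNA-barcoded human transcription factors, expressed in yeast as GST fusions and captured on glutathione beads, plus a tag-only sample. Binding signal is a hexamer's read frequency for a factor divided by its frequency in the tag-only sample.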

EHF = target: T2, EHF (Homo sapiens, UniProt Q9NZC4 1-300)
T2 sequence: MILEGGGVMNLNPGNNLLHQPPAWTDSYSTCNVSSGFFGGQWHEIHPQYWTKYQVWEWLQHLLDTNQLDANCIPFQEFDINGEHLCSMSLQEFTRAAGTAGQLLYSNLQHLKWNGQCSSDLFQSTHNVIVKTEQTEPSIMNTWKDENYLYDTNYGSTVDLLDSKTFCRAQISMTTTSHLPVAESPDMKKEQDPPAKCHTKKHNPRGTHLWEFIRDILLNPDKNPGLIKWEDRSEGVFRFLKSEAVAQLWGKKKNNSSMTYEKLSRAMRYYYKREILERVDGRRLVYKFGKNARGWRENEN
How it was run: as §1

SPIC = target: T3, SPIC (Homo sapiens, UniProt Q8N5J4 1-248)
T3 sequence: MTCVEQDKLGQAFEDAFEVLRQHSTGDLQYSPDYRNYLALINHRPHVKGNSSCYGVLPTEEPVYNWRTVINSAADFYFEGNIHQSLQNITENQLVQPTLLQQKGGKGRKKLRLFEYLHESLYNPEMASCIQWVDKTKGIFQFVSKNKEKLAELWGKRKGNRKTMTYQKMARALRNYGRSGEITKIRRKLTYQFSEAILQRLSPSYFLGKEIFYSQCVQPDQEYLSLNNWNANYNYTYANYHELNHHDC
How it was run: as §1

ELF4 = ELF4 (Homo sapiens, UniProt Q99607 1-663)
ELF4, sequence (Q99607 whole entry): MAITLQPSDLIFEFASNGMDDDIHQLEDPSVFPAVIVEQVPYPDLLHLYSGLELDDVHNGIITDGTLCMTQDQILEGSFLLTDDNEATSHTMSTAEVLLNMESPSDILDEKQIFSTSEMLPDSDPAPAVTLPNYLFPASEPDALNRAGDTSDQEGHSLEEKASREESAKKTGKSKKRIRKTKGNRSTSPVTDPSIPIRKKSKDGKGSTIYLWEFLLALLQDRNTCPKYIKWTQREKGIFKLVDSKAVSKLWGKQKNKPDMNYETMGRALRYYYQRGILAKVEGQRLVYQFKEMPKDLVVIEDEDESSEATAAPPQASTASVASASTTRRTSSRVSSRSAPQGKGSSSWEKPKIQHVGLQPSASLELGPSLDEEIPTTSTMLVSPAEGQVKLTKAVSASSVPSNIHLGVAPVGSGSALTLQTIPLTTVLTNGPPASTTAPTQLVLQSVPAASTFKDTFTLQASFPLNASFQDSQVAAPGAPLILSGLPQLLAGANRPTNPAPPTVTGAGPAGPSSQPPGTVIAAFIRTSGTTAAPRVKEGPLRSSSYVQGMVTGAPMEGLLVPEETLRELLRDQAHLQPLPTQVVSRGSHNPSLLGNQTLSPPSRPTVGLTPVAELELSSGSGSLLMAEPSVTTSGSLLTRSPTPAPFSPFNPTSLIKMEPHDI
How it was run: as §1

ELK4 = target: T4, ELK4 (Homo sapiens, UniProt P28324-2 1-405)
T4 sequence: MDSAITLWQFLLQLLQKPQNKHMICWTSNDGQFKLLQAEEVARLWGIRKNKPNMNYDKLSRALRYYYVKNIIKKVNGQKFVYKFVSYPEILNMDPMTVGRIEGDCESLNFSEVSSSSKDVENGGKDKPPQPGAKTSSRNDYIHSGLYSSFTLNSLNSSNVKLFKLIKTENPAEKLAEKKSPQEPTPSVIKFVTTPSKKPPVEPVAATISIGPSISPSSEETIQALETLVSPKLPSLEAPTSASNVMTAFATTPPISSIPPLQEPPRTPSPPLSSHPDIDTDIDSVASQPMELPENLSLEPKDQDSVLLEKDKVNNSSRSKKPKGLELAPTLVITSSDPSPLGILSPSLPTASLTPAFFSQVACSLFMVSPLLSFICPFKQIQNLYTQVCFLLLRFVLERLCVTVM
How it was run: as §1

ELF3 = target: T5, ELF3 (Homo sapiens, UniProt P78545 1-371)
T5 sequence: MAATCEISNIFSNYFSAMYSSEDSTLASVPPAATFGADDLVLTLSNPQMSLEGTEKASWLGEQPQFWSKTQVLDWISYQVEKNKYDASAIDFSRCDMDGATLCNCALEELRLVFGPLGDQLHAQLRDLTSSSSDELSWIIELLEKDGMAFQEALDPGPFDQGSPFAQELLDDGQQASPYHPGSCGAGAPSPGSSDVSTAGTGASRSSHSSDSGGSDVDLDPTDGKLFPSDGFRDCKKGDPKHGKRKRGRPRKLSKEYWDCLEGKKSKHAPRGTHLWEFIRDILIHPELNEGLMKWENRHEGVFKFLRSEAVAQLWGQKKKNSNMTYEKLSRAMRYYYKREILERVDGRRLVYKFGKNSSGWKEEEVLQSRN
How it was run: as §1

ETV1 = ETV1 (Homo sapiens, UniProt P50549 1-477)
ETV1, sequence (P50549 whole entry): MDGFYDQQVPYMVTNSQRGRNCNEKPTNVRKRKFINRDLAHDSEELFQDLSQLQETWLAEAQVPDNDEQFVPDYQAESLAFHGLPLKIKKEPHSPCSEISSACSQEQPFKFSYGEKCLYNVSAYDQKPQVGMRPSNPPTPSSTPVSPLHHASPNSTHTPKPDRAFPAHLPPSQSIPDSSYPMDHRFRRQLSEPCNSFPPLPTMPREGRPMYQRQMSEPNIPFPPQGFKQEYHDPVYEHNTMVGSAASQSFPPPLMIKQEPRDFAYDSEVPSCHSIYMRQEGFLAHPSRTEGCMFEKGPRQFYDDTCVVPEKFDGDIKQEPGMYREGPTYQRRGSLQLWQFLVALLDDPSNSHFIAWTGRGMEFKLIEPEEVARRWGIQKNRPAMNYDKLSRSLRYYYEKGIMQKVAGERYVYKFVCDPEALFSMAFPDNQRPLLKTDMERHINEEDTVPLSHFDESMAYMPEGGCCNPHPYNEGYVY
How it was run: as §1

ERF = target: T6, ERF (Homo sapiens, UniProt P50548 1-548)
T6 sequence: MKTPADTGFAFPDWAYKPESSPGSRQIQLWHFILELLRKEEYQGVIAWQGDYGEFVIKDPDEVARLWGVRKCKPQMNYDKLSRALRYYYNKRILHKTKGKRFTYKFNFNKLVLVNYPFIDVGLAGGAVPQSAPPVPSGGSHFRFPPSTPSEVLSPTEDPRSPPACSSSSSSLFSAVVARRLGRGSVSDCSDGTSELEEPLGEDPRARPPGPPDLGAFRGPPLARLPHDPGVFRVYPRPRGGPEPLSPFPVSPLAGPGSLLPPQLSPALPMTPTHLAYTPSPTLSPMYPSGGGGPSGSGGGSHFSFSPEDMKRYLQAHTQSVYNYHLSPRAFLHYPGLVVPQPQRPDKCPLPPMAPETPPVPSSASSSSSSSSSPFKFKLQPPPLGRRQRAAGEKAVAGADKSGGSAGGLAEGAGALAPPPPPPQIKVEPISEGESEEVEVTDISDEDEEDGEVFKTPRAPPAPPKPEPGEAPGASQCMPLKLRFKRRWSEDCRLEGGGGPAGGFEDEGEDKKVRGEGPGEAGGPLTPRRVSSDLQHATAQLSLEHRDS
How it was run: as §1

ETV3L = target: T7, ETV3L (Homo sapiens, UniProt Q6ZN32 1-361)
T7 sequence: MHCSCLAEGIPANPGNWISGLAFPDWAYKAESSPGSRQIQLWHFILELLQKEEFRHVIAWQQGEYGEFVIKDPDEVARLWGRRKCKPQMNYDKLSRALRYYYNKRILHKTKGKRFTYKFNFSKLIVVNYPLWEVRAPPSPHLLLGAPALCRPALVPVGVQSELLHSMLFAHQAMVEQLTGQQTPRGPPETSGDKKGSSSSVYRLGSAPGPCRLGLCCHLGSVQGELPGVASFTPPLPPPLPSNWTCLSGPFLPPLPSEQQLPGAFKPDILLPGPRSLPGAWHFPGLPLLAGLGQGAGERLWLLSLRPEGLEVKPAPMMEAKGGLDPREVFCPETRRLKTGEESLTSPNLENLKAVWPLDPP
How it was run: as §1

ETV3 = target: T8, ETV3 (Homo sapiens, UniProt P41162-2 1-143)
T8 sequence: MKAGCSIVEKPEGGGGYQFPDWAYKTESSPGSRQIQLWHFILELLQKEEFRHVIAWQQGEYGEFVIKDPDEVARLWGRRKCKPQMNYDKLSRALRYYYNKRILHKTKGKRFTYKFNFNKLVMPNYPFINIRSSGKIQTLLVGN
How it was run: as §1

ETV6 = ETV6 (Homo sapiens, UniProt P41212 1-452)
ETV6, sequence (P41212 whole entry): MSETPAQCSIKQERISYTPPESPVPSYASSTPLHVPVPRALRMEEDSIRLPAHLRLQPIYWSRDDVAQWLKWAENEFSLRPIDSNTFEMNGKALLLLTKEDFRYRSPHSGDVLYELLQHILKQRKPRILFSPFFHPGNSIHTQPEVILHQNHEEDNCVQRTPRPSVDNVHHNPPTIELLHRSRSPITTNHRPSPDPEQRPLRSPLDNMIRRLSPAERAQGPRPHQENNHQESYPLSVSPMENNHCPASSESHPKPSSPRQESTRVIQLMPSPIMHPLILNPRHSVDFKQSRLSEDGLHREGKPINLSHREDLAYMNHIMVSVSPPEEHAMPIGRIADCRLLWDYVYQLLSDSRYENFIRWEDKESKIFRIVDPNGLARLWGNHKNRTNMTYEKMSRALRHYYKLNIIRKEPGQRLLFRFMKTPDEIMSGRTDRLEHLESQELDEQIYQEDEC
How it was run: as §1

GCTAGG
binding signal (FLI1): 1.01 fold enrichment (6-mer frequency, TF over GST control) | binding signal (EHF): 1.12 fold enrichment (6-mer frequency, TF over GST control) | binding signal (SPIC): 1.03 fold enrichment (6-mer frequency, TF over GST control) | binding signal (ELF4): 1.06 fold enrichment (6-mer frequency, TF over GST control) | binding signal (ELK4): 1.08 fold enrichment (6-mer frequency, TF over GST control) | binding signal (ELF3): 1.14 fold enrichment (6-mer frequency, TF over GST control) | binding signal (ETV1): 1 fold enrichment (6-mer frequency, TF over GST control) | binding signal (ERF): 1.01 fold enrichment (6-mer frequency, TF over GST control) | binding signal (ETV3L): 1.06 fold enrichment (6-mer frequency, TF over GST control) | binding signal (ETV3): 1.03 fold enrichment (6-mer frequency, TF over GST control) | binding signal (ETV6): 1.07 fold enrichment (6-mer frequency, TF over GST control)
